An excerpt weighted towards active compounds, which were near 4.9% of everything screened.
Platelet DG rel – modulates dense granule release in human platelets. human platelet-rich plasma, SFLLRN dense granule ATP release, luminescence. inhibition, %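 (compounds screened at 7.5 µM in platelet-rich plasma)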. hit rate 0.22% among 300,000;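 active = mean replicate score, as percent of positive control, at or above 50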
HSP90 refold inh – blocks HSP90-mediated luciferase refolding in reticulocyte lysate. Rabbit reticulocyte lysate, luciferase refolding luminescence, 3 h. inhibition, % at 5.6 µM. hit rate 0.91% among 290,000. AID 1789;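 active = inhibition above the screen-wide mean plus 3 SD, computed separately per campaign, cut at about 16% in these data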;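 note: 0% = DMSO wells and 100% = 60 µM geldanamycin wells; inhibitors lower the luminescence because luciferase stays unfolded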
HSF-1 act – increases HSF-1 driven luciferase reporter signal. NIH3T3-HGL HSF-1 luciferase reporter, MG132, 8 h; 100% = twice DMSO control signal. activation, % at 9 µM. hit rate 1.7% among 300,000. AID 504408;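 active = mean replicate activation of at least 50% with a set share of replicates each reaching 50%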;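 note: 0% = median of the neutral control wells and 100% = twice that signal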
MPTP block – blocks calcium-induced mitochondrial swelling; isolated mouse mitochondria, Ca2+ swelling absorbance, 30 min; hit rate 1.4% among 360,000; inhibition, % at 10 µM;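 active = inhibition of 50% or more, scaled per plate between neutral and stimulator controls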;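 note: 0% = DMSO wells given calcium and 100% = 1 mM EGTA wells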
HSF1 inhib – HSF1 inhibition. AID 2098. NIH3T3-HGL HSE-luciferase, MG132-induced, luminescence 8 h; hits give low values. activity change, negative = inhibition, % at 7.5 µM (by protocol). hit rate 0.77% among 300,000;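 active = more than half of replicate wells show activity change below -50%, luminescence cut by over half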;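 note: luciferase reports HSF-1 transcriptional activity via heat shock element; 0% = median of DMSO wells and -100% = zero luminescence signal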
dFosB activator – activators of mouse delta FosB homodimer | activation, % at 25 µM | hit rate 0.99% among 340,000 | purified delta FosB, TAMRA-CDK5 oligo fluorescence polarization; percent of positive-control signal above neutral wells | AID 493131;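 active = mean activation above about 17%, with every replicate also reaching it, limit read from the data, passing the limit was not always enough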
Target sequence (P13346 whole entry, looked up): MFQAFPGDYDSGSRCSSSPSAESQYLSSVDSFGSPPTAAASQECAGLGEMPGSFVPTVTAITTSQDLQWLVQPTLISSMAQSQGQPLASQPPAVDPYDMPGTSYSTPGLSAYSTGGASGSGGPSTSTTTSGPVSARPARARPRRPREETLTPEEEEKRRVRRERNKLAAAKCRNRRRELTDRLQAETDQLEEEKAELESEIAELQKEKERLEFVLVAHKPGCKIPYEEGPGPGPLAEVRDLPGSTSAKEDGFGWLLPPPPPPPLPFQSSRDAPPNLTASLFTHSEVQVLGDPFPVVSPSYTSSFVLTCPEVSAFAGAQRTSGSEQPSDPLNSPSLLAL
* = called active by the depositor; . = not tested or not shown.

SMILES	Platelet DG rel	HSP90 refold inh	HSF-1 act	MPTP block	HSF1 inhib	dFosB activator
Cc1ccn2c(C(=O)c3ccc(Cl)cc3)cnc2c1	5	22*	-18	-1	-7	-15
O=[N+]([O-])c1c(NCCCO)cc(Sc2nc3ccccc3s2)c2nonc12	-9	-2	272*	13	223	4
COCCOC(=O)c1c(NC(=O)CN2CCc3ccccc32)sc(C(N)=O)c1C	5	6	6	2	5	-11
CCc1nc2ccc(C(=O)Nc3cccc(OCC(=O)N(C)C)c3)cn2c1N(C)C(=O)c1ccncc1	.	.	.	-2	.	.
Cc1cc(C(=O)COC(=O)c2ccc(Cl)c(S(N)(=O)=O)c2)c(C)n1CC1CCCO1 (stereo not given)	-4	.	-62	-1	-57*	-12
CCCCNC(=O)Nc1nnc(C(C)(C)C)s1	-9	1	56*	4	27	-8
CCOC(=O)Nc1ccc2c(c1)N(C(=O)CCN1CCOCC1)c1ccccc1S2=O (stereo not given)	16	0	80*	2	51	4
O=C(NCc1ccccc1)c1ccc2c(c1)OCCO2	1	4	16	2	14	7
C(=N\Nc1nc2ccccc2[nH]1)/c1ccc2c(c1)OCO2	5	4	492*	-3	444	3
CC(C)c1ccc(NC(=O)CSc2n[nH]c(=O)n2-c2ccc3c(c2)OCCO3)cc1	-16	1	18	1	-3	.
CCOC(=O)CSc1nc2c(sc(=S)n2-c2ccccc2OC)c(=O)n1Cc1ccco1	-4	-1	57*	3	18	-8
N=c1n(CC(=O)c2ccc([N+](=O)[O-])cc2)c2ccccc2n1Cc1ccccc1	-2	4	-2	4	-2	4
COc1cccc(OC)c1OCCNCC1COc2ccccc2O1 (stereo not given)	-9	.	53*	0	34	0
C=C1C(=O)[C@]23C[C@H]1CC[C@H]2[C@]1(C)[C@@H](OC(C)=O)CC[C@@](C)(C(=O)O)[C@H]1C[C@@H]3O	.	.	.	0	.	.
CCOC(=O)c1c(C)[nH]c(C(=O)N(C)CC(=O)Nc2ccc(OCC)c(OCC)c2)c1C	.	.	.	1	.	.
COc1ccc(NC(=O)C2CC(=O)n3c(nc4ccccc43)N2)cc1 (stereo not given)	-8	6	9	0	-2	34*
O=S(=O)(c1ccc(Cl)cc1)N1CCN(c2ccccn2)CC1	-1	-2	4	1	4	-10
COc1cccc(Cn2c(=O)sc3ccccc3c2=O)c1	-4	-2	81*	1	46	-4
CC1CCN(c2nc3ccc(C(=O)N4CCN(Cc5ccc6c(c5)OCO6)CC4)cc3s2)CC1	-5	58*	-56	-1	-45	-12
COc1ccc(C(C)=O)cc1COC(=O)C1CCN(C(=O)c2ccc(Cl)cc2)CC1	.	.	.	-1	.	0
Cc1cccc(NC(=O)C2SC(=Nc3c(C)cccc3C)C(C(=O)N3CCOCC3)=C2N)c1 (stereo not given)	16	1	-71	-3	-72*	-8
COc1ccccc1NC(=O)NCC(=O)Nc1ccc(F)c(F)c1	-2	0	-15	-1	2	1
COc1ccc2[nH]c3c(c2c1)CCNC3(C)CCc1ccc(Cl)nc1 (stereo not given)	2	-2	1	0	2	-7
C#CCOCCOCCOCCNc1nc(N2CCN(C(=O)[C@H]([C@@H](C)CC)n3cc([C@@H](N)CC(C)C)nn3)CC2)nc(N2CCN(C(=O)[C@H](Cc3ccc(O)cc3)n3cc([C@@H](N)CC(C)C)nn3)CC2)n1	-6	1	21	.	-5	.
CS(=O)(=O)c1ccc2nc(NC(=O)CCNC(=O)c3ccccc3Cl)sc2c1	.	.	.	0	.	-14
SMILES	Platelet DG rel	HSP90 refold inh	HSF-1 act	MPTP block	HSF1 inhib	dFosB activator
COc1ccc(C(O)c2nc(-c3cnn(C)c3)cs2)cc1 (stereo not given)	.	.	.	-1	.	.
COc1ccccc1-c1cc(C(F)(F)F)nc(S(C)(=O)=O)n1	4	9	256*	1	216	4
Cc1ccc2c(Cl)c(C(=O)NCC3CCCO3)sc2c1 (stereo not given)	9	1	54*	-1	29	-3
CCOc1ccccc1Nc1ccc(C(=O)O)cc1N	-4	-6	-7	-1	0	1
Cc1nnc(Sc2cc(NCCO)c([N+](=O)[O-])c3nonc23)s1	2	4	153*	11	117	1
O=Cc1cccc(OC(=O)c2ccc(Cl)cc2Cl)c1	-2	-1	64*	.	27	.
COc1cccc(CNC(=O)CN(C)S(=O)(=O)c2ccc3c(c2)n(C)c(=O)c(=O)n3C)c1	-1	2	-15	0	2	1
COc1ccccc1NC(=O)c1ccc([N+](=O)[O-])o1	-11	.	-88	.	-86*	.
Nc1nc(Nc2ccccc2)nc(NCc2ccccc2)c1[N+](=O)[O-]	-5	5	-9	11	7	34*
Cc1ccccc1-n1c(-c2ccc(Cl)cc2)cnc1SCC(=O)NC1CCS(=O)(=O)C1 (stereo not given)	7	1	70*	1	14	-19
Cc1ccc(NC(=O)C2CSC3(C)CCC(=O)N23)cc1S(=O)(=O)N1CCCCCC1 (stereo not given)	.	.	.	0	.	-15
CCSc1nc(-c2ccccc2)nc(C(Cl)Cl)n1	-23	-2	57*	11	42	-3
COc1ccc(CNC(=O)c2cn(Cc3ccccc3OC)c(=O)s2)cc1	.	.	.	-1	.	.
O=c1nc2n(c3ncccc13)CCC2	0	16*	-4	0	-8	-7
CCOc1ccc(C(=O)C(C)OC(=O)c2nc(Cl)ccc2Cl)cc1 (stereo not given)	-8	.	9	4	8	-9
Cc1cc(C)c2cc(CN(Cc3ccco3)C(=S)NCC3CCCO3)c(=O)[nH]c2c1 (stereo not given)	-3	0	299*	-1	193	-14
Cc1ccc(C)c(N2CCN(C(=O)CCS(=O)(=O)c3ccc4c(c3)NC(=O)C(C)S4)CC2)c1 (stereo not given)	-1	2	24	4	4	2
Cc1cc(Nc2c(C)n(C)n(-c3ccccc3)c2=O)c2ccccc2n1	-10	1	0	-4	4	7
Cc1ccc(C=Nc2ccccc2C(N)=O)cc1	2	1	66*	0	55	5
O=C1C(C=Nc2ccccc2)=C(O)c2ccccc21	34	17*	54*	7	17	-8
COc1ccc(N(CC(=O)Nc2cc(C)ccc2C)S(=O)(=O)c2ccccc2[N+](=O)[O-])c(OC)c1	0	0	12	-2	6	-9
CN(CC(=O)NCCCc1ccccc1)S(=O)(=O)c1ccc(Br)cc1	.	-3	0	1	-5	2
N/C(=N\N=C/c1ccc(F)cc1)N/N=C\c1ccc(F)cc1	-5	3	19	4	-2	26*
CCN(CC)S(=O)(=O)c1cc(C(=O)O)ccc1OC	17	6	-5	1	-1	-5
COC(=O)[C@H](Cc1ccccc1)NC(=O)N1CCN(c2ccc(F)cc2)CC1	-1	0	21	0	-1	-9
CC(=O)NCc1ccc(S(=O)(=O)NC(C(=O)O)C(C)C)cc1 (stereo not given)	-2	-4	50	2	13	-20
